Assay outcomes (PubChem BioAssay)
Sampled rows, rich in hits. Any-hit rate of the full collection: about 9.2%.
JMJD2E inh: inhibitors of human JMJD2E histone demethylase | JMJD2E catalytic domain, FDH-coupled NADH fluorescence (FDH is formaldehyde dehydrogenase) | Potency, µM (highest dose often 57.1 µM), for the others: top-dose activity change, negative = inhibition, actives largely listed as inhibitors | 230,000 tested, 1.6% active;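 also: 0% = wells with enzyme and -100% = buffer wells without enzyme; nearly all actives have a fitted effect of over 50% in size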
HTT ATP protect: cytoprotection in Huntington HTT-Q103 PC12 cell model; PC12 HTT-Q103 induced, cytoprotection, ATP luminescence, 40 h; Potency, µM (titrated, usually from 56.4 µM), for the others: cytoprotection (ATP increase), most hits filed as activators; 230,000 tested, 0.14% active; AID 1471; active = well fitted curve in the direction sought with a large enough effect; inconclusive = small, poorly fitted or top-dose-only effect, or another doubt; inactive = no such curve, though single readings can be large; an effect the other way counts as inactive or inconclusive; also: % of control where 0% means no effect; nearly all actives have a fitted effect of over 45% in size
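Rat PC12, Q103 Htt exon1-GFP fusion, ecdysone promoter; tebufenozide inducer 100 nM final; compound titration; qHTS, 1500 cells/well; ATPlite luminescent read.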
HTT aggregate: reduces HttQ103-GFP aggregates in PC12 cells | PC12 HttQ103-GFP aggregates, Acumen cytometry, 40 h | Potency, µM (doses to about 46.1 µM), for the others: top-dose activity change, negative = inhibition, actives largely listed as inhibitors | 220,000 tested, 1.1% active | AID 1688; active = well fitted curve in the direction sought with a large enough effect; inconclusive = small, poorly fitted or top-dose-only effect, or another doubt; inactive = no such curve, though single readings can be large; an effect the other way counts as inactive or inconclusive; also: % is scaled to controls: 0 for no effect and ±100 for the full control effect; nearly all actives have a fitted effect of over 60% in size
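Read-out: GFP aggregate count by laser scanning cytometer (488 nm excitation, 500-530 nm emission, 1–25 µm objects >6 SD above background). Cells: PC12, inducible HTTex1-Q103-GFP, 100 nM tebufenozide; compounds titrated.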
LMNA splice mod: changes lamin A minigene splicing in HeLa cells. HeLa LMNA splicing GFP/RFP minigene ratio, 48 h. Potency, µM (highest dose often 46.1 µM), inactives show top-dose ratio change, negative = inhibition, hits mostly inhibitors. 200,000 tested, 0.01% active; active = well fitted inhibition curve with a large enough effect in the signal ratio, with a control signal flat, not every such curve was filed as active; inconclusive = small, poorly fitted or top-dose-only effect, or effect the other way, or a change in a side signal; the % refers to the signal ratio; also: % is scaled to controls: 0 for no effect and ±100 for the full control effect
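S3 HeLa cells stably expressing lamin A-EGFP splicing minigene plus DsRed2, 600 cells/well, 48 h compound exposure at 37C. Laser-scanning cytometry; analysed as GFP (500-530 nm)/RFP (575-640 nm) total intensity ratio; 0.5% DMSO vehicle.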
HPGD block: inhibitors of human 15-hydroxyprostaglandin dehydrogenase (HPGD). P15428. purified HPGD, NADH fluorescence kinetic, PGE2 substrate. Potency, µM, without a hit: at the top dose activity change, negative = inhibition, actives largely listed as inhibitors. 150,000 tested, 4.3% active. AID 894; also: % is scaled to controls: 0 for no effect and ±100 for the full control effect
Target sequence (P15428 whole entry, looked up): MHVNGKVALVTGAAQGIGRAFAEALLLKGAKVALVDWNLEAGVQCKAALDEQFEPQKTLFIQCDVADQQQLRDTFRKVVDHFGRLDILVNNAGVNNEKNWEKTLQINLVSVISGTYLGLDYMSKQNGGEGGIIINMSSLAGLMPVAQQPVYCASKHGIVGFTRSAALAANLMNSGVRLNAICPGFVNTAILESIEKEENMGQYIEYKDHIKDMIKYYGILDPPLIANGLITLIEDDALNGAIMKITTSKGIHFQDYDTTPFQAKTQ
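20 nM HPGD preincubated 15 min at room temperature with compound in 50 mM Tris-HCl pH 8, 0.01% Tween 20. Started with 1 mM NAD+ and 30 uM prostaglandin E2; NADH fluorescence (360/450 nm) read 5 times over 30-s intervals, last minus first.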
ALDH1A1 block: inhibitors of human aldehyde dehydrogenase 1A1; Purified ALDH1A1, NADH fluorescence, propionaldehyde substrate; Potency, µM (highest dose often 75.3 µM), for inactives: at the highest dose activity, negative = inhibition, usual class: inhibitors; 220,000 tested, 7.3% active;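 also: plate controls were no enzyme wells and a reference inhibitor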
* = called active by the depositor; ? = inconclusive; . = not tested or not shown; [ ] = another dose, or the depositor's remark. Unless noted, calls follow the shape of the dose curve; as a rule, active = well fitted inhibition curve with a large enough effect (not every such curve was filed as active); inconclusive = small, poorly fitted or top-dose-only effect, or another doubt; inactive = no such curve, though single readings can be large or run the other way. Potency is read from the fitted curve at half-maximal effect.

SMILES	JMJD2E inh	HTT ATP protect	HTT aggregate	LMNA splice mod	HPGD block	ALDH1A1 block
Cc1ccc(S(=O)(=O)C2(C(=O)N3CCCC(C)C3)CC2)cc1 (stereo not drawn)	12%	2%	2%	13%	25µM*	1%
O=C1C=CC(=O)N1c1ccc(Sc2ccc([N+](=O)[O-])cc2)cc1	-16%	3%[10 µM]	12%[9.22 µM]	.	.	0.79µM*
O=C1C2C(C(=O)N1Cc1ccco1)C1C=CC2C12CC2 (stereo not drawn)	0%	-6%	10%	6%	-7%	13µM*
CC(C)Oc1cccc(C(=O)NC(=S)Nc2ccccc2)c1	6%	.	11%	?	-20%	10µM*
CCCCC(=O)Nc1cccc(-c2nn3c(C)nnc3s2)c1	-8%	7%	?	-13%	16µM*	2%
CC(C)N(CC#CCC(O)(c1ccccc1)C1CCCC1)CCO (stereo not drawn)	-3%	-1%[10 µM]	1%[9.22 µM]	.	.	28µM*
CN(C)S(=O)(=O)c1cccc(NC(=S)NCc2ccco2)c1	-5%	-16%	-1%	.	.	32µM*
CN1C(=O)c2ccc(NC(=O)CCS(=O)(=O)c3ccccc3)cc2C1=O	?	-13%	-7%	10%[9.22 µM]	.	?
CN1CCN(C(=O)c2ccc(N3CCCC3=O)cc2)CC1	4%	2%	-1%	0%	13µM*	7%
COC(=O)N/N=C/C1=C[N+](=O)c2ccccc2[N+]1=O	-22%	-40%	17%	?	-13%	-6%
CC(C)Nc1ncnc2c1cnn2-c1ccccc1	2%	-57%[10 µM]	-1%	?	?	?
CN1C(=O)/C(=C2\SC(=S)N(CC3CCCO3)C2=O)c2ccccc21 (stereo not drawn)	6%	-1%	22%	0%	-3%	?
COC(=O)Cc1ccc(O)c(N)c1	5%	11%[10 µM]	18%	-7%[46 µM]	.	28µM*
COc1ccc(OC)c(NC(=O)CSc2nnc(C)n2Cc2ccccc2)c1	3%	9%	11%	-5%	-11%	18µM*
COc1cc(N=c2ssnc2Cl)cc(OC)c1	20µM*	12%	10µM*	9%	0.63µM*	0.32µM*
CCC1=C2CC[C@H]3C(=O)N(c4ccccc4)C(=O)[C@H]3[C@H]2[C@@]2(Cc3ccccc3)C(=NCCc3c[nH]c4ccccc34)OC(=O)N2C1=O	1%	-8%	.	.	-10%	-4%
O=c1[nH]c(=O)c2[nH]c(=O)[nH]c2[nH]1	.	12%	7%	.	.	.
O=C(c1ccco1)N1CCc2ccccc21	3%	-22%	0%	5%[46 µM]	.	10%
CC(C)COc1cccc(C(=O)NC(=S)Nc2cccc(NC(=O)c3ccccc3Cl)c2)c1	5%	24%[10 µM]	15%	2%	-7%	10µM*
CCCOc1ccc(N2C(=O)CC(N3CCN(C(=O)c4ccco4)CC3)C2=O)cc1 (stereo not drawn)	-2%	-1%[10 µM]	16%	-6%	7%	?
COc1ccc(-n2c(-c3ccc(C)cc3)n[nH]c2=S)cc1	-5%	-20%[10 µM]	?	-1%	?	-10%
CSc1nc2ccc(S(=O)(=O)NC3CCCCC3)cc2s1	-1%	3%	?	?	16µM*	?
COCCNc1ncnc2c1cnn2-c1cc(Cl)ccc1C	.	.	.	-12%[46 µM]	.	.
O=c1[nH]c(/C=C2\C=Nc3ccccc32)c(O)n1Cc1ccccc1F	?	-61%[10 µM]	-22%[9.22 µM]	-8%[9.22 µM]	.	13µM*
CN(Cc1nc(-c2ccccn2)no1)S(=O)(=O)c1ccc(Br)cc1	2%	4%[0.074 µM]	?	-3%	22µM*	?
COc1cc(-c2ccno2)ccc1S(=O)(=O)N1CCN(c2cc(C)ccc2C)CC1	.	.	.	22%[46 µM]	.	.
Cc1nn(Cc2ccccc2)c(Cl)c1/C=C1\NC(=S)NC1=O	?	24%	?	.	.	?
